TLR4-MyD88 inh: inhibitors of human TLR4-MyD88 binding; Toll-like receptor 4 (Homo sapiens), O00206; AID 811, 2007; Cell-based TLR4-MyD88 binding inhibition assay; actives 0.06% (n = 16,000); inhibition, % at 10 µM; in the data active means inhibition above about 45%
rat GALR2 agon: agonists of rat galanin receptor 2 (GALR2); Galanin receptor type 2 (Rattus norvegicus), O08726; actives 0.5% (n = 16,000); cell-based GALR2 agonist screen; AID 833, 2007; activation, % at 10 µM; in the data active means activation above about 15%
S1P1 agonist: activates the human S1P1 receptor | Sphingosine 1-phosphate receptor 1 (Homo sapiens), P21453 | S1P1 agonist cell-based reporter assay | activation, % at 4.5 µM | actives 1.5% (n = 16,000) | AID 1044, 2008; in the data active means activation above about 80%
Target sequence (P21453 whole entry, looked up): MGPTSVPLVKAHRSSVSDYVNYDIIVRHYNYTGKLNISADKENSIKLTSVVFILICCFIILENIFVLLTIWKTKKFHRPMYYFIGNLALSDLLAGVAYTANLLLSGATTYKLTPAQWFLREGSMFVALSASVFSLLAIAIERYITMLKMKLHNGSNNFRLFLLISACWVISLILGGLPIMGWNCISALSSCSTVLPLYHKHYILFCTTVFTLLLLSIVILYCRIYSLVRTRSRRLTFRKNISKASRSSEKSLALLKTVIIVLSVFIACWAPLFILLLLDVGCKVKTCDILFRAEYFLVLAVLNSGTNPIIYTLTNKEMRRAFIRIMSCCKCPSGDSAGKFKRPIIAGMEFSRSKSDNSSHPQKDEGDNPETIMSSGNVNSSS
KOR antag MB: antagonists of human kappa opioid receptor OPRK1, Maybridge library | Kappa-type opioid receptor (Homo sapiens), P41145 | OPRK1 cells, antagonist mode, fluorescence readout | inhibition, % at 9 µM | actives 0.4% (n = 16,000) | AID 652031, 2013; in the data active means inhibition above about 50%
Starred values were filed as active, the others as inactive; . = no result given. This is a sample that favours compounds with a hit; in the whole collection about 2.5% have one here.

SMILES	TLR4-MyD88 inh	rat GALR2 agon	S1P1 agonist	KOR antag MB
COc1ccc(OS(=O)(=O)c2sc(Br)cc2Br)cc1	-14	-10	1	52*
Cn1c(=O)c2c(nc(N=Nc3c(O)[nH]c4cc(Br)ccc34)n2C)n(C)c1=O	9	-6	15	-37
COc1ccc(OC)c(CCCCCc2cc(OC)ccc2OC)c1	-3	-2	-22	16
COc1ccc(-c2nc(-c3cccc(C)c3)no2)cc1OC	-7	-9	97*	16
COC(=O)/C=C1\SC(c2ccccc2)=NC1=O	-1	-6	-9	-4
CC(=O)Nc1cccc(OCCCNS(=O)(=O)c2cn(C)c(C)n2)c1	3	-11	-6	-18
O=[N+]([O-])c1ccc(-c2ccc(/C=N/NC(=S)Nc3cccc(F)c3)o2)cc1	9	-21	72	152*
C=CCn1c(-c2cnn(-c3ccccc3)c2N)n[nH]c1=S	-2	-7	-13	-1
Cc1cc(C(=O)/C(C#N)=N/Nc2cccc(Cl)c2)n(C(C)(C)C)n1	-12	-5	88*	19
COc1ccc(CCNC(=O)C2CCCO2)cc1OC (configuration not stated)	-8	6	-5	3
CCOC(=O)c1nnc2c3c(-c4ccccc4)c(-c4ccccc4)nnc3nn2c1C	-10	-7	101*	6
O=c1c2c(-c3ccc([N+](=O)[O-])cc3)onc2n(-c2ccccc2)c(=O)n1-c1ccccc1	4	-8	123*	-17
O=c1c2cc(-c3ccccc3)sc2nnn1/N=C/c1cccs1	14	-18	71	71*
N#Cc1c(Cl)cccc1Oc1ccc(S(=O)(=O)NNc2c(Cl)cncc2Cl)cc1	-6	-6	108*	3
N#Cc1cc([N+](=O)[O-])ccc1Oc1ccc2nonc2c1	-4	-8	14	-10
COc1ccc(/C=C2/N=C(c3ccccc3)NN(Cc3ccccc3)C2=O)cc1	2	-7	6	11
O=C(CC(C(=O)c1ccccc1)c1cccs1)c1ccc(Cl)cc1 (configuration not stated)	-4	-9	43	2
O=C(Oc1ccc(-c2csnn2)cc1)c1ccc([N+](=O)[O-])o1	0	-6	5	12
O=C1/C(=C/c2cccs2)COC/C1=C\c1cccs1	-8	5	-14	3
Cc1cc(C)c2c(N)c(C(=O)Nc3nnc(-c4cccs4)s3)sc2n1	1	-3	7	-4
CSc1nc(-c2cccs2)cc(C(F)(F)F)c1C#N	-6	31*	-13	-9
OC(COc1ccc(C23CC4CC(CC(C4)C2)C3)cc1)CN1CCCCC1 (configuration not stated)	-6	27*	-5	38
O=[N+]([O-])c1cc(C(F)(F)F)cc([N+](=O)[O-])c1N1CCCC(Cn2cccc2)C1 (configuration not stated)	7	-12	-9	-18
O=C(O)CSCC(=O)Nc1cnccn1	5	-7	-3	8
CC(C)(O)C#Cc1ccc(/C=N/O)cc1	0	-8	4	-6
SMILES	TLR4-MyD88 inh	rat GALR2 agon	S1P1 agonist	KOR antag MB
N#CCC(=O)c1cc(-c2ccccc2)c(C(F)(F)F)s1	3	-3	7	23
CC(C)n1cc(-c2noc(-c3cccs3)n2)c(=O)n(Cc2ccccc2)c1=O	-2	-6	92*	13
O=C(OCc1ccc(Cl)cc1Cl)c1ccc([N+](=O)[O-])cc1	1	-5	0	4
O=C(/C=C/c1cc(-c2ccccc2)c(C(F)(F)F)s1)c1cccs1	-34	2	100*	63*
COc1ccc(/C=C(\C#N)C(N)=S)cc1	14	0	109*	0
Cc1cc(C(=O)O/N=C(\N)c2ccc(C(C)(C)C)cc2)no1	7	-6	90*	24
COc1ccc(C(=O)Nc2nc(-c3ccc(C)c(Cl)c3)c(C)s2)cc1	2	17*	10	-5
CC(C)(C)C(C)(C#N)Nc1ccc(Cl)cc1 (configuration not stated)	8	45*	-6	2
Clc1ccc2nc3c(nc2c1)Nc1ccccc1S3	43	-14	64	90*
N#CC(C#N)=NNc1ccc(Cl)c(Cl)c1C#N	-3	-5	31	18
N#C/C(=N\Nc1ccc(C(F)(F)F)cc1)S(=O)(=O)c1cccs1	-37	-12	110*	25
COc1cc(Cl)ccc1N/N=C(\C#N)C(N)=O	-12	-2	-3	6
COC(=O)c1cccc(NC(=O)NC(=O)c2cccs2)c1	-7	16*	2	17
N#C/C(=C\c1c(Cl)cccc1Cl)C(=O)Nc1ccc(F)c(Cl)c1	-5	20*	31	43
O=C(Nc1cc(C(F)(F)F)ccc1Cl)C(=S)NCc1ccco1	-2	-4	-20	-13
Cc1ccc([N+](=O)[O-])c(NS(=O)(=O)c2cc(Cl)c(Cl)cc2Cl)c1	3	-7	87*	20
C(=N\Nc1ccccc1)/c1cccs1	10	-7	7	-5
CCCCCC[n+]1ccccc1/C=C/c1ccc(N(C)C)cc1	64*	-14	113*	72*
O=C(Nc1ccccn1)c1cc(-c2ccccc2)c(C(F)(F)F)s1	-6	-10	87*	7
CCOC(=O)C1CCN(Cc2cccc(NC(=O)c3ccco3)c2)CC1	1	-5	-11	56*
CC(Oc1ccc2oc3ccccc3c(=O)c2c1)C(=O)O (configuration not stated)	-2	0	-19	8
O=S(=O)(Oc1ccc(Cl)cc1)c1csc(C(F)(F)F)c1-c1ccccc1	3	-10	-9	-25
N#C/C(=C\Nc1ccc2c(c1)OCCO2)C(=O)c1ccc(Cl)cc1	3	-2	85*	7
Cc1cc(C(N)=O)c(C(F)(F)F)o1	4	-8	3	9
c1ccc(N2CC3CCc4ccccc4C3=N2)cc1 (configuration not stated)	.	23*	-39	-54
SMILES	TLR4-MyD88 inh	rat GALR2 agon	S1P1 agonist	KOR antag MB
CCCN(CCC)S(=O)(=O)c1ccc(C(=O)NNC(=O)c2cc(Cl)ccc2N)cc1	2	-6	-4	-1
O=C(Nc1ccc(Oc2cccc(C(F)(F)F)c2)nc1)c1ccc2c(c1)CCO2	-6	-1	90*	-8
CC(C)(C)c1cc(C(=O)/C(C#N)=N/Nc2cccc(Cl)c2)no1	-17	-3	108*	1
CC1=NC=CC2NC(=O)C(C#N)=CC12 (configuration not stated)	-7	-3	-5	4
FC(F)(F)c1cc(C#CCN2CCOCC2)cc(C(F)(F)F)c1	-3	-5	-14	25
Cc1nccc(-c2cccc(NN=C(C#N)C#N)c2)n1	-3	-9	104*	-1
CC12CCC(=O)C=C1CCC2=O (configuration not stated)	53*	-3	3	-10
O/N=C1/CCCCC1Cn1ccnc1 (configuration not stated)	-12	-5	-3	4
O=[N+]([O-])c1cccnc1SCc1csc2ccc(Cl)cc12	5	-3	106*	14
Cn1nccc1NC(=O)c1cccc2c1OC(C)(C)C2	-4	-8	57	7
COc1ncc(C#N)c(N)n1	-10	-5	2	42
CCN(CC)c1ccc(N=Nc2ccc(Br)cn2)c(O)c1	-2	-10	86*	43
